# Source: PubChem BioAssay (Tox21)
# “And” between values parts separate entries of the source, which are not always exact repeats. Equal values may be shown once. Inconclusive results are not listed. Entries that show only a call come without a potency. More than one record can exist for a structure, and the calls need not agree. The source made the active and inactive calls. The call rests on the fitted dose curve; in most records, active means well fitted curve in the direction sought with a large enough effect in the repeat runs; inconclusive means weak or mixed curves; inactive means no such curve, though single readings can be large; an effect the other way counts as inactive or inconclusive.
# Columns and labels:
# [1] = qHTS RealTime-Glo MT Cell Viability Assay in HEK293 cells - 40 hour (AID 1224874); settings: RealTime-Glo luminescence; max response: stronger effect = lower value; further: nearly all actives have a fitted effect of over 50% in size
# Procedure, shortened: (§1)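 Tox21 screen in HEK293 using RealTime-Glo MT chemistry, with cells and reagent co-dispensed. Luminescence proportional to viable cell number was captured at intervals during 40 h compound exposure at 37 C.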
# [2] = A CellTox Green Cytotoxicity Assay to monitor cytotoxicity in HEK293 cells - 24 hour (AID 1224875); further: series mostly up to about 77 µM; nearly all actives have a fitted effect of over 45% in size
# Procedure, shortened: (§2)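 Seeding of HEK293 cells together with cytotoxicity dye preceded a 5 h incubation at 37 C/5% CO2. Test compounds in DMSO were then added and fluorescence monitored across 40 h.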
# [3] = A CellTox Green Cytotoxicity Assay to monitor cytotoxicity in HepG2 cells - 16 hour (AID 1224876); further: nearly all actives have a fitted effect of over 45% in size; further: potency means the concentration at half of the fitted maximal effect
# Procedure, shortened: (§3)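 Nonlytic assay: viable cells exclude the dye, so fluorescence scales with cell death. HepG2 at 600 cells/well, compounds added after 5 h, signal read across 40 h.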
# [4] = A CellTox Green Cytotoxicity Assay to monitor cytotoxicity in HepG2 cells - 24 hour (AID 1224878); further: nearly all actives have a fitted effect of over 45% in size; further: potency means the concentration at half of the fitted maximal effect
# Procedure, shortened: as §3
# [5] = A CellTox Green Cytotoxicity Assay to monitor cytotoxicity in HepG2 cells - 40 hour (AID 1224879); further: nearly all actives have a fitted effect of over 40% in size; further: potency means the concentration at half of the fitted maximal effect
# Procedure, shortened: as §3
# [6] = A CellTox Green Cytotoxicity Assay to monitor cytotoxicity in HEK293 cells - 32 hour (AID 1224881); further: nearly all actives have a fitted effect of over 40% in size; further: potency means the concentration at half of the fitted maximal effect
# Procedure, shortened: as §2
# [7] = A CellTox Green Cytotoxicity Assay to monitor cytotoxicity in HepG2 cells - 0 hour (AID 1224882); further: nearly all actives have a fitted effect of over 35% in size; further: potency means the concentration at half of the fitted maximal effect
# Procedure, shortened: as §3
# [8] = A CellTox Green Cytotoxicity Assay to monitor cytotoxicity in HepG2 cells - 32 hour (AID 1224883); further: nearly all actives have a fitted effect of over 50% in size; further: potency means the concentration at half of the fitted maximal effect
# Procedure, shortened: as §3
# [9] = A CellTox Green Cytotoxicity Assay to monitor cytotoxicity in HEK293 cells - 8 hour (AID 1224884); further: nearly all actives have a fitted effect of over 35% in size; further: potency means the concentration at half of the fitted maximal effect
# Procedure, shortened: as §2
# [10] = qHTS RealTime-Glo MT Cell Viability Assay in HepG2 cells - 16 hour (AID 1224885); further: nearly all actives have a fitted effect of over 50% in size
# Procedure, shortened: (§4)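 Compound treatment began 5 h after plating HepG2 cells (600/well) with NanoLuc luciferase and prosubstrate. Plates stayed at 37 C for 40 h; luminescence was captured at six time points, 0 h through 40 h.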
# [11] = qHTS RealTime-Glo MT Cell Viability Assay in HEK293 cells - 24 hour (AID 1224886); further: top concentration of the series differs between compounds; nearly all actives have a fitted effect of over 50% in size
# Procedure, shortened: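 Quantitative high-throughput screen of the Tox21 10K library in HEK293: cells and RealTime-Glo reagents plated together, compound added at 5 h, luminescence monitored through 40 h at 37 C.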
# [12] = qHTS RealTime-Glo MT Cell Viability Assay in HEK293 cells - 8 hour (AID 1224887)
# Procedure, shortened: as §1
# [13] = A CellTox Green Cytotoxicity Assay to monitor cytotoxicity in HEK293 cells - 16 hour (AID 1224888); further: nearly all actives have a fitted effect of over 35% in size
# Procedure, shortened: as §2
# [14] = qHTS RealTime-Glo MT Cell Viability Assay in HepG2 cells - 0 hour (AID 1224889); further: nearly all actives have a fitted effect of over 50% in size
# Procedure, shortened: as §4
# [15] = qHTS assay to identify small molecule antagonists of the estrogen receptor alpha (ER-alpha) signaling pathway using the BG1 cell line in the presence of 0.1 nM 17-beta-estradiol - cell viability counter screen (AID 1259241); further: nearly all actives have a fitted effect of over 40% in size
# Procedure, shortened: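 VM7Luc4E2 cells (endogenous full-length ER-alpha, 4xERE-luciferase), cultured 5 days in charcoal-stripped serum, exposed to compounds with 0.1 nM 17beta-estradiol (final) for 22 hr at 37C. Viability read in same wells as live-cell protease fluorescence after 30 min.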
# [16] = qHTS assay to identify small molecule antagonists of the androgen receptor (AR) signaling pathway using the MDA cell line in the presence of 0.5 nM R1881 - cell viability counter screen (AID 1259242); further: nearly all actives have a fitted effect of over 45% in size
# Procedure, shortened: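 R1881 at 0.5 nM final stimulated MDA-kb2 cells during 16 hr compound treatment at 37C. Cytotoxicity read: CellTiter-Fluor fluorescence after 30 min.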
# [17] = qHTS RealTime-Glo MT Cell Viability Assay in HEK293 cells - 0 hour (AID 1224880)
# Procedure, shortened: as §1
# [18] = A CellTox Green Cytotoxicity Assay to monitor cytotoxicity in HepG2 cells - 8 hour (AID 1224890); further: nearly all actives have a fitted effect of over 45% in size
# Procedure, shortened: as §3
# [19] = qHTS RealTime-Glo MT Cell Viability Assay in HepG2 cells - 32 hour (AID 1224877); further: nearly all actives have a fitted effect of over 55% in size
# Procedure, shortened: as §4
# [20] = molecular target: Androgen receptor (Homo sapiens) (UniProt P10275); test: qHTS assay to identify small molecule antagonists of the androgen receptor (AR) signaling pathway using the MDA cell line in the presence of 0.5 nM R1881 (AID 1259243); further: nearly all actives have a fitted effect of over 50% in size
# Procedure, shortened: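 We exposed MDA-kb2 cells to compounds under 0.5 nM R1881 stimulation for 16 hr at 37C and quantified MMTV-driven luciferase by luminescence.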
# Androgen receptor (Homo sapiens), sequence (P10275 whole entry, looked up): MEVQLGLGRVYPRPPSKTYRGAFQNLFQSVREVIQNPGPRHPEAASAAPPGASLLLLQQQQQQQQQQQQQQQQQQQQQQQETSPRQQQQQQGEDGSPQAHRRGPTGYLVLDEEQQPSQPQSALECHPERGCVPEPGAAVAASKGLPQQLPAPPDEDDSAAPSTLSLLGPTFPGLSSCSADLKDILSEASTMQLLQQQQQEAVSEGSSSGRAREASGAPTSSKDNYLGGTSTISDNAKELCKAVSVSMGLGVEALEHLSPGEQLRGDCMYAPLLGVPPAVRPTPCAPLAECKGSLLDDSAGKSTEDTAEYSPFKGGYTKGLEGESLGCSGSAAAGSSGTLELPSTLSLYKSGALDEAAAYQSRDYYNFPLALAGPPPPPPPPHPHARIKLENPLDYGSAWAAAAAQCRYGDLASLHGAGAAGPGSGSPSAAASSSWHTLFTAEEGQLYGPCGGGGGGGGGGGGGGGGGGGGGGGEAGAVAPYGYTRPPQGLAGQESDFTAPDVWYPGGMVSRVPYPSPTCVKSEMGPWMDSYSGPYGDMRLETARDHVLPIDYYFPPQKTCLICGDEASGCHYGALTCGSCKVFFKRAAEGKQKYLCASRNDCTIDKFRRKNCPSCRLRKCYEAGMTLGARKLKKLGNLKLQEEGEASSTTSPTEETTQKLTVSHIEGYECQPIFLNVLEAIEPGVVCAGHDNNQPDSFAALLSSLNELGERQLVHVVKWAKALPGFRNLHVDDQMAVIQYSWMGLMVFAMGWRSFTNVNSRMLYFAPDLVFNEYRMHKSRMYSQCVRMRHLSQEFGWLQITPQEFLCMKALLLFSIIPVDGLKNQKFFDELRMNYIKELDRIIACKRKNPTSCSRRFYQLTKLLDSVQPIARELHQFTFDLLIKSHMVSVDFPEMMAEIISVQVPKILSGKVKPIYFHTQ
SMILES,max response [1],Potency [2],Potency [3],Potency [4],Potency [5],Potency [6],Potency [7],Potency [8],Potency [9],outcome [10],Potency [11],outcome [12],Potency [13],outcome [14],Potency [15],outcome [16],outcome [17],Potency [18],outcome [19],Potency [20]
CC(C)C#N,8.8% (inactive) and 1.31% (inactive),inactive,inactive,inactive,inactive,inactive,inactive,inactive,inactive,inactive,inactive,inactive,inactive,inactive,inactive,inactive,,,,
CCCCCCCCCl,2.47% (inactive) and 5.32% (inactive),inactive,inactive,inactive,inactive,inactive,inactive,,inactive,inactive,inactive,inactive,,inactive,inactive,inactive,inactive,,,
BrCCBr,4.67% (inactive) and 8.82% (inactive),inactive,inactive,inactive,inactive,inactive,inactive,inactive,inactive,,inactive,inactive,,inactive,inactive,inactive,inactive,inactive,,
O=[N+]([O-])c1ccc(Oc2ccc(Cl)cc2Cl)cc1,,inactive,inactive,inactive,inactive,inactive,inactive,inactive,inactive,,,,,inactive,inactive,inactive,,inactive,inactive,
C=CCO,4.57% (inactive) and 0.311% (inactive),,inactive and 24.5 µM (active),inactive and 24.5 µM (active),inactive and 24.5 µM (active),inactive and 38.9 µM (active),inactive and 38.9 µM (active),inactive and 24.5 µM (active),inactive and 27.5 µM (active),inactive,inactive,inactive,,inactive,inactive,inactive,inactive,,,
CCC[CH2][Sn]([Cl])([Cl])[Cl],,inactive,inactive,inactive,inactive,inactive,inactive,,inactive,,inactive,inactive,inactive,inactive,inactive,inactive,inactive,inactive,inactive,
CCCN(CCC)c1c([N+](=O)[O-])cc(C(F)(F)F)cc1[N+](=O)[O-],-12.8% (inactive) and 1.59% (inactive),,inactive,inactive,inactive,1.55 µM (active) and inactive,inactive,inactive,1.23 µM (active) and inactive,inactive,inactive,,,inactive,inactive,inactive,inactive,inactive,inactive,inactive
